Rows were chosen to be rich in hits. Some 6.5% of all compounds tested hit in one or more screens of this group.
LASV entry inh: Lassa virus entry inhibition; 1.2% of 300,000 active; Lassa virus pseudotype entry inhibition, cell reporter; AID 540256; Potency, µM (doses to about 37.9 µM), without a hit: top-dose activity change, negative = inhibition, most hits filed as inhibitors; calls by dose curve; tested in HEK293 cells; further: potency means the concentration at half of the fitted maximal effect; nearly all actives have a fitted effect of over 50% in size
FMDV antiviral: foot and mouth disease virus antiviral activity. FMDV antiviral cell-based qHTS. Potency, µM (doses to about 57.9 µM), inactives show at the top dose activity change, negative = inhibition, usual class: inhibitors. 1.2% of 410,000 active. AID 1159524; calls by dose curve; tested in HEK293T cells; further: read-out not given here; potency means the concentration at half of the fitted maximal effect; nearly all actives have a fitted effect of over 45% in size
VACV Venus inh: vaccinia inhibition (Venus reporter) | Vaccinia virus Venus reporter expression, fluorescence | Potency, µM (highest dose often 36.5 µM), inactives show at the top dose activity change, negative = inhibition, most hits filed as inhibitors | 0.46% of 330,000 active | AID 720580; calls by dose curve; tested in A549 cells; further: potency means the concentration at half of the fitted maximal effect; nearly all actives have a fitted effect of over 30% in size
MARV entry inh: blocks Marburg virus binding to or entry into cells; Marburg virus pseudotyped entry inhibition, cell reporter; Potency, µM (top dose mostly 37.8 µM), for the others: at the highest dose activity change, negative = inhibition, actives largely listed as inhibitors; 1.8% of 300,000 active; calls by dose curve; tested in HEK293 cells; further: potency means the concentration at half of the fitted maximal effect
Vaccinia mCherry: inhibitors of vaccinia virus infection (mCherry reporter signal); Vaccinia virus mCherry reporter infection, fluorescence; Potency, µM (series often up to 36.5 µM), without a hit: at the top dose activity change, negative = inhibition, hits mostly inhibitors; 0.63% of 310,000 active; calls by dose curve; tested in A549 cells; further: potency means the concentration at half of the fitted maximal effect; nearly all actives have a fitted effect of over 35% in size
HCMV antiviral: blocks human cytomegalovirus replication; HFF cells, HCMV-luciferase reporter, 72 h; hits give low values; activity change, negative = inhibition, % at 57.5 µM; 4.5% of 410,000 active; in the data active means activity change below about -60%; inconclusive means no clear call, values can overlap the other calls; inactive means above about -39%
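Luciferase read-out from HCMV-luciferase-infected HFFs (MOI 1 PFU/cell) 72 h post infection at 37C; compounds added after 16 h cell attachment; activity normalized between buffer-only basal and Salinomycin (10uM) inhibitor controls.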
The depositor's hits bear a star; i = inactive; ? = inconclusive; . = no result shown; [ ] = another dose, or the depositor's remark. On the % scale 0 is the no-effect control and ±100 the full control effect.

SMILES	LASV entry inh	FMDV antiviral	VACV Venus inh	MARV entry inh	Vaccinia mCherry	HCMV antiviral
N#C/C(=N\Nc1cccc(C(F)(F)F)c1)C(=O)c1ccsc1	.	12%	.	.	.	-97*
O=C(c1ccccc1F)N1CC(=O)N2[C@H](CO)[C@H](c3ccc(Br)cc3)[C@@H]2C1	.	.	.	.	.	-9
O=c1[nH]c2cccnc2n1-c1cccc([N+](=O)[O-])c1	4%	-11%	-8%	13%[46.1 µM]	-21%	-85*
CCCn1c(N)c(C(=O)CSc2ncc(C(F)(F)F)cc2Cl)c(=O)[nH]c1=O	3.2µM*	?	-7%	?	-6%	-35
COc1ccc(C(=O)/C=C2/C(=O)Nc3ccccc32)cc1OC	.	32µM*	-24%	.	i	48
CCOc1ccc(NC(=S)NNc2ccnc3cc(Cl)ccc23)cc1	-1%	?	-12%	?	-4%	54
CC[n+]1c(/C=C/N(C)c2ccccc2)oc2ccc(F)cc21	?	-23%	-17%	?	-26%	-85*
Cc1csc(CNc2ncnc3ccc(-c4ccc5c(c4)OCO5)cc23)c1	.	?	.	.	.	-69*
C=CCN1C(=O)C(CC(=O)Nc2ccc(OCCC)cc2)N(CCCN2CCN(Cc3ccccc3)CC2)C1=S (stereo not given)	?	?	11µM*	?	?	1
CC1(C)CC(=O)c2c(Cc3ccccc3)n[nH]c2C1	1%	-18%	-8%	-22%	.	-29
CCC(Oc1ccccc1F)C(=O)N1CCC(c2nc3ccccc3s2)CC1 (stereo not given)	-4%[46.1 µM]	25µM*	-14%	?	-11%	-27
